According to PubChem BioAssay AID1159580 (chemical genetic matrix, 2015):
Where “and” joins values, the source holds several entries; their conditions need not be identical. Identical values can stand only once. Out of some 5,500 compounds screened, about 2,000 (36%) were called active. Roughly 18% stayed inconclusive and do not appear here. Rule as the data show it: active = normalized growth mostly below about 0.91 (no sharp cut-off); inconclusive = no clear call, values can overlap the other calls; inactive = mostly above about 0.92. This is one part of the list.

Assay: chemical genetic growth profiling, strain panel (AID 1159580);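 also: tested at 20 µM; growth read once vehicle control cultures reached saturation at 30 °C; 1 = growth at the plate median or of vehicle wells; lower values mean less growth of the strain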
Details: S. cerevisiae deletion strains, growth OD

Measured: normalized growth

O=c1oc2ccccc2c(O)c1Cc1c(O)c2ccccc2oc1=O
inactive: locus YAL013W, strain DEP1, hits give low values 1.01 | locus YAL021C, strain ccr4, hits give low values 0.977 | locus YAL026C, strain drs2, hits give low values 1.03 | locus YAL030W, strain snc1, hits give low values 1.02 | locus YBL061C, strain skt5, hits give low values 1.02 | locus YBR009C, strain hhf1, hits give low values 1.01 | locus YBR021W, strain FUR4, hits give low values 1.01 | locus YBR023C, strain chs3, hits give low values 1.01 | locus YBR171W, strain sec66, hits give low values 1.01 | locus YBR229C, strain ROT2, hits give low values 0.998 | locus YBR231C, strain swc5, hits give low values 1.02 | locus YBR279W, strain paf1, hits give low values 1 | locus YCL011C, strain gbp2, hits give low values 1.02 | locus YCL016C, strain dcc1, hits give low values 1 | locus YCL029C, strain bik1, hits give low values 0.968 | locus YCL069W, strain vba3, hits give low values 1.02 | locus YCR088W, strain abp1, hits give low values 1.02 | locus YDL005C, strain med2, hits give low values 1.04 | locus YDL035C, strain GPR1, hits give low values 1.04 | locus YDL040C, strain nat1, hits give low values 1.03 | locus YDL074C, strain BRE1, hits give low values 1.02 | locus YDL101C, strain DUN1, hits give low values 1.01 | locus YDL185W, strain tfp1, hits give low values 0.962 | locus YDL192W, strain arf1, hits give low values 0.962 | locus YDR001C, strain nth1, hits give low values 1 | locus YDR069C, strain doa4, hits give low values 0.994 | locus YDR101C, strain arx1, hits give low values 0.984 | locus YDR137W, strain rgp1, hits give low values 1.03 | locus YDR159W, strain sac3, hits give low values 0.936 | locus YDR162C, strain NBP2, hits give low values 1.01 | locus YDR195W, strain ref2 1.01 | locus YDR297W, strain sur2, hits give low values 1.01 | locus YDR318W, strain mcm21, hits give low values 0.979 | locus YDR334W, strain swr1, hits give low values 1.04 | locus YDR335W, strain msn5, hits give low values 1.02 | locus YDR388W, hits give low values 0.959 | locus YDR392W, strain spt3, hits give low values 0.919 | locus YDR502C, strain sam2, hits give low values 0.982 | locus YEL003W, strain gim4, hits give low values 1.02 | locus YEL037C, strain rad23, hits give low values 1.03 | locus YEL061C, strain CIN8 (second series), hits give low values 1.03 | locus YEL061C, strain CIN8, hits give low values 0.993 | locus YER015W, strain faa2, hits give low values 1.01 | locus YER016W, strain bim1, hits give low values 1.01 | locus YER110C, hits give low values 0.96 | locus YER111C, strain swi4, hits give low values 1.01 | locus YER155C, strain BEM2 (second series), hits give low values 1.02 | locus YER155C, strain BEM2, hits give low values 0.984 | locus YER167W, strain BCK2, hits give low values 1.01 | locus YFR010W, strain ubp6, hits give low values 1.02 | locus YGL078C, strain dbp3, hits give low values 0.952 | locus YGL086W, strain mad1, hits give low values 0.996 | locus YGL167C, strain pmr1, hits give low values 1.01 | locus YGL173C, strain kem1, hits give low values 1.01 | locus YGL227W, strain vid30, hits give low values 1 | locus YGL240W, strain doc1, hits give low values 0.984 | locus YGL248W, strain PDE1, hits give low values 1.01 | locus YGL253W, strain hxk2, hits give low values 1.02 | locus YGR078C, strain PAC10, hits give low values 1.01 | locus YGR135W, strain pre9, hits give low values 0.959 | locus YGR229C, strain SMI1, hits give low values 1.02 | locus YGR252W, strain gcn5, hits give low values 0.95 | locus YHR013C, strain ard1, hits give low values 1 | locus YHR027C, strain rpn1, hits give low values 1.01 | locus YHR030C, strain SLT2, hits give low values 0.993 and 0.907 | locus YHR079C, strain IRE1 (second series), hits give low values 0.963 | locus YHR079C, strain IRE1, hits give low values 0.917 | locus YHR094C, strain hxt1, hits give low values 0.96 | locus YHR129C, strain ARP1, hits give low values 0.991 | locus YHR142W, strain chs7, hits give low values 1.08 | locus YHR200W, strain rpn10, hits give low values 0.98 | locus YIL066C, strain RNR3, hits give low values 1 | locus YIL073C, strain SPO22, hits give low values 0.979 | locus YIL125W, strain kgd1, hits give low values 0.959 | locus YIR030C, strain dcg1, hits give low values 0.96 | locus YJL092W, strain hpr5, hits give low values 1.01 | locus YJL095W, strain BCK1 (second series), hits give low values 1.01 | locus YJL095W, strain BCK1, hits give low values 0.989 and 0.898 | locus YJL115W, strain asf1, hits give low values 1.01 | locus YJL129C, strain trk1, hits give low values 1 | locus YJL134W, strain LCB3, hits give low values 0.987 | locus YJL154C, strain vps35, hits give low values 1.02 | locus YJL164C, strain tpk1, hits give low values 1.03 | locus YJL166W, strain qcr8, hits give low values 0.995 | locus YJL168C, strain set2, hits give low values 0.953 | locus YJL187C, strain SWE1 (second series), hits give low values 1 | locus YJL187C, strain SWE1, hits give low values 0.991 | locus YJR043C, strain POL32, hits give low values 1.02
